Laboratory results taken from PubChem BioAssay AID1159580 (chemical genetic matrix, 2015).
The campaign covered roughly 5,500 compounds. About 2,000 (36%) were called active. Another 18% or so got no clear call; they are omitted. No stated cut-off is given here; in the data, active means normalized growth mostly below about 0.91 (no sharp cut-off); inconclusive means no clear call, values can overlap the other calls; inactive means mostly above about 0.92. The list shows a part of the results.

Assay: chemical genetic growth profiling, strain panel (AID 1159580);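 further: tested at 20 µM; growth read once vehicle control cultures reached saturation at 30 °C; 1 = growth at the plate median or of vehicle wells; lower values mean less growth of the strain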
Conditions: growth OD

Measured: normalized growth

COC(=O)C(N)CS (configuration not stated)
active: S. cerevisiae deletion strains, locus YLR268W, strain sec22, active compounds read low 0.871 | S. cerevisiae deletion strains, locus YNL307C, strain MCK1, active compounds read low 0.797 | S. cerevisiae deletion strains, locus YPR163C, strain tif3, active compounds read low 0.887
inactive: S. cerevisiae deletion strains, locus YJR075W, strain HOC1, active compounds read low 0.977 | S. cerevisiae deletion strains, locus YKL009W, strain mrt4, active compounds read low 1.02 | S. cerevisiae deletion strains, locus YKL068W, active compounds read low 0.99 | S. cerevisiae deletion strains, locus YKL085W, strain MDH1 (second series), active compounds read low 0.992 | S. cerevisiae deletion strains, locus YKL085W, strain MDH1, active compounds read low 0.992 | S. cerevisiae deletion strains, locus YKL160W, strain elf1, active compounds read low 1.02 | S. cerevisiae deletion strains, locus YKL190W, strain CNB1, active compounds read low 0.998 | S. cerevisiae deletion strains, locus YKR001C, strain vps1, active compounds read low 0.924 | S. cerevisiae deletion strains, locus YKR026C, strain gcn3, active compounds read low 0.985 | S. cerevisiae deletion strains, locus YKR091W, strain srl3, active compounds read low 0.99 | S. cerevisiae deletion strains, locus YLL001W, strain dnm1, active compounds read low 0.948 | S. cerevisiae deletion strains, locus YLL026W, active compounds read low 0.978 | S. cerevisiae deletion strains, locus YLL041C, strain sdh2, active compounds read low 0.985 | S. cerevisiae deletion strains, locus YLR027C, strain aat2, active compounds read low 0.988 | S. cerevisiae deletion strains, locus YLR039C, strain RIC1, active compounds read low 0.897 | S. cerevisiae deletion strains, locus YLR058C, strain SHM2, active compounds read low 0.99 | S. cerevisiae deletion strains, locus YLR102C, strain apc9, active compounds read low 0.98 | S. cerevisiae deletion strains, locus YLR113W, strain HOG1, active compounds read low 0.972 | S. cerevisiae deletion strains, locus YLR221C, strain rsa3, active compounds read low 0.961 | S. cerevisiae deletion strains, locus YLR258W, strain gsy2, active compounds read low 1 | S. cerevisiae deletion strains, locus YLR262C, strain YPT6 (second series), active compounds read low 0.926 | S. cerevisiae deletion strains, locus YLR262C, strain YPT6, active compounds read low 0.943 | S. cerevisiae deletion strains, locus YLR320W, strain mms22, active compounds read low 0.92 | S. cerevisiae deletion strains, locus YLR330W, strain CHS5, active compounds read low 0.993 | S. cerevisiae deletion strains, locus YLR342W, strain FKS1 (second series), active compounds read low 0.938 | S. cerevisiae deletion strains, locus YLR342W, strain FKS1, active compounds read low 0.984 | S. cerevisiae deletion strains, locus YLR357W, strain rsc2, active compounds read low 0.947 | S. cerevisiae deletion strains, locus YLR370C, strain arc18, active compounds read low 0.996 | S. cerevisiae deletion strains, locus YLR371W, strain rom2, active compounds read low 0.967 | S. cerevisiae deletion strains, locus YLR384C, strain iki3, active compounds read low 0.992 | S. cerevisiae deletion strains, locus YLR418C, strain cdc73, active compounds read low 0.888 | S. cerevisiae deletion strains, locus YML016C, strain PPZ1, active compounds read low 0.989 | S. cerevisiae deletion strains, locus YML032C, strain rad52, active compounds read low 0.962 | S. cerevisiae deletion strains, locus YML120C, strain ndi1, active compounds read low 0.949 | S. cerevisiae deletion strains, locus YML124C, strain tub3, active compounds read low 0.985 | S. cerevisiae deletion strains, locus YMR058W, strain fet3, active compounds read low 0.963 | S. cerevisiae deletion strains, locus YMR078C, strain ctf18, active compounds read low 0.968 | S. cerevisiae deletion strains, locus YMR125W, strain sto1, active compounds read low 1.01 | S. cerevisiae deletion strains, locus YMR129W, active compounds read low 1 | S. cerevisiae deletion strains, locus YMR205C, strain PFK2, active compounds read low 0.957 | S. cerevisiae deletion strains, locus YMR223W, strain ubp8, active compounds read low 0.965 | S. cerevisiae deletion strains, locus YMR231W, strain pep5, active compounds read low 0.981 | S. cerevisiae deletion strains, locus YMR263W, strain SAP30, active compounds read low 0.984 | S. cerevisiae deletion strains, locus YMR307W, strain GAS1, active compounds read low 1 | S. cerevisiae deletion strains, locus YNL067W, strain RPL9B, active compounds read low 0.968 | S. cerevisiae deletion strains, locus YNL071W, strain lat1, active compounds read low 0.968 | S. cerevisiae deletion strains, locus YNL128W, strain TEP1, active compounds read low 0.983 | S. cerevisiae deletion strains, locus YNL153C, strain GIM3, active compounds read low 0.991 | S. cerevisiae deletion strains, locus YNL183C, strain NPR1, active compounds read low 1 | S. cerevisiae deletion strains, locus YNL209W, strain ssb2, active compounds read low 1.01 | S. cerevisiae deletion strains, locus YNL233W, strain BNI4, active compounds read low 0.955 | S. cerevisiae deletion strains, locus YNL248C, strain rpa49, active compounds read low 0.984 | S. cerevisiae deletion strains, locus YNL250W, strain rad50, active compounds read low 0.98 | S. cerevisiae deletion strains, locus YNL271C, strain bni1, active compounds read low 0.98 | S. cerevisiae deletion strains, locus YNL298W, strain CLA4, active compounds read low 0.991 | S. cerevisiae deletion strains, locus YNL322C, strain KRE1 (second series), active compounds read low 1 | S. cerevisiae deletion strains, locus YNL322C, strain KRE1, active compounds read low 1 | S. cerevisiae deletion strains, locus YNR049C, strain mso1, active compounds read low 0.986 | S. cerevisiae deletion strains, locus YNR052C, strain pop2, active compounds read low 0.973 | S. cerevisiae deletion strains, locus YOL006C, strain TOP1, active compounds read low 0.896 | S. cerevisiae deletion strains, locus YOL012C, strain htz1 1.21 | S. cerevisiae deletion strains, locus YOL147C, strain pex11, active compounds read low 0.984 | S. cerevisiae deletion strains, locus YOR001W, strain rrp6, active compounds read low 0.929 | S. cerevisiae deletion strains, locus YOR061W, strain CKA2, active compounds read low 0.989 | S. cerevisiae deletion strains, locus YOR069W, strain VPS5, active compounds read low 0.991 | S. cerevisiae deletion strains, locus YOR070C, strain gyp1, active compounds read low 0.999 | S. cerevisiae deletion strains, locus YOR080W, strain dia2, active compounds read low 0.979 | S. cerevisiae deletion strains, locus YOR083W, strain WHI5, active compounds read low 0.988 | S. cerevisiae deletion strains, locus YOR106W, strain vam3, active compounds read low 0.949 | S. cerevisiae deletion strains, locus YOR136W, strain idh2, active compounds read low 0.978 | S. cerevisiae deletion strains, locus YOR144C, strain elg1, active compounds read low 0.979 | S. cerevisiae deletion strains, locus YOR184W, strain ser1, active compounds read low 0.911 | S. cerevisiae deletion strains, locus YOR231W, strain MKK1, active compounds read low 1 | S. cerevisiae deletion strains, locus YOR265W, strain rbl2, active compounds read low 0.992 | S. cerevisiae deletion strains, locus YOR270C, strain vph1, active compounds read low 0.805 | S. cerevisiae deletion strains, locus YOR290C, strain snf2, active compounds read low 1.02 | S. cerevisiae deletion strains, locus YOR316C, strain cot1, active compounds read low 0.987 | S. cerevisiae deletion strains, locus YPL051W, strain arl3, active compounds read low 1.01 | S. cerevisiae deletion strains, locus YPL055C, strain LGE1, active compounds read low 0.993 | S. cerevisiae deletion strains, locus YPL078C, strain atp4, active compounds read low 1.01 | S. cerevisiae deletion strains, locus YPL106C, strain sse1, active compounds read low 1.03 | S. cerevisiae deletion strains, locus YPL240C, strain hsp82, active compounds read low 0.987 | S. cerevisiae deletion strains, locus YPL241C, strain CIN2, active compounds read low 0.996 | S. cerevisiae deletion strains, locus YPL256C, strain CLN2, active compounds read low 1.05 | S. cerevisiae deletion strains, locus YPR119W, strain clb2, active compounds read low 0.977 | S. cerevisiae deletion strains, locus YPR141C, strain kar3, active compounds read low 0.979 | S. cerevisiae deletion strains, locus YPR167C, strain met16, active compounds read low 0.98 | S. cerevisiae deletion strains, strain wtn01, active compounds read low 0.967 | S. cerevisiae strains, strain wild type, active compounds read low 0.983
